# Assay results from the supplement of paper PMC4466140.
# Molecular target: AgAbp1
# Assay: SPOT peptide array binding signal intensity (averaged, normalized) (arbitrary units (background-subtracted, floor 0; scale differs between SH3 domains)); higher = stronger binding of the SH3 domain to the peptide
# In short: (§1)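 SH3 domains from four yeast species were expressed as GST fusions in E. coli BL21(DE3) and purified on glutathione Sepharose. Each was incubated at 10 μg/ml overnight at 4°C in TBS-based blocking buffer on cellulose membranes bearing synthetic 15-mer peptides, in which serines replaced cysteines. Bound protein was detected with anti-GST antibody, an HRP anti-mouse secondary and luminol, then imaged and quantified with Genespotter. The binding signal is the normalized, background-subtracted spot intensity averaged over replicates, in arbitrary units that are not the same from one domain to another.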
row,Binder,SPOT peptide array binding signal intensity
1,QPQRTAPKPPISAPR,2

# Molecular target: AgBbc1
# Assay: as above
# In short: as §1
row,Binder,SPOT peptide array binding signal intensity
1,QPQRTAPKPPISAPR,170

# Molecular target: AgBem1-D1
# Assay: as above
# In short: as §1
row,Binder,SPOT peptide array binding signal intensity
1,QPQRTAPKPPISAPR,128

# Molecular target: AgBzz1-D1
# Assay: as above
# In short: as §1
row,Binder,SPOT peptide array binding signal intensity
1,QPQRTAPKPPISAPR,51

# Molecular target: AgBzz1-D2
# Assay: as above
# In short: as §1
row,Binder,SPOT peptide array binding signal intensity
1,QPQRTAPKPPISAPR,28

# Molecular target: AgCyk3
# Assay: as above
# In short: as §1
row,Binder,SPOT peptide array binding signal intensity
1,QPQRTAPKPPISAPR,1

# Molecular target: AgFus1
# Assay: as above
# In short: as §1
row,Binder,SPOT peptide array binding signal intensity
1,QPQRTAPKPPISAPR,11

# Molecular target: AgHof1
# Assay: as above
# In short: as §1
row,Binder,SPOT peptide array binding signal intensity
1,QPQRTAPKPPISAPR,4.75

# Molecular target: AgHse1
# Assay: as above
# In short: as §1
row,Binder,SPOT peptide array binding signal intensity
1,QPQRTAPKPPISAPR,14

# Molecular target: AgLsb1
# Assay: as above
# In short: as §1
row,Binder,SPOT peptide array binding signal intensity
1,QPQRTAPKPPISAPR,0.5

# Molecular target: AgLsb4
# Assay: as above
# In short: as §1
row,Binder,SPOT peptide array binding signal intensity
1,QPQRTAPKPPISAPR,≤ 0

# Molecular target: AgMyo5
# Assay: as above
# In short: as §1
row,Binder,SPOT peptide array binding signal intensity
1,QPQRTAPKPPISAPR,327

# Molecular target: AgNbp2
# Assay: as above
# In short: as §1
row,Binder,SPOT peptide array binding signal intensity
1,QPQRTAPKPPISAPR,1510

# Molecular target: AgRvs167
# Assay: as above
# In short: as §1
row,Binder,SPOT peptide array binding signal intensity
1,QPQRTAPKPPISAPR,1

# Molecular target: AgSho1
# Assay: as above
# In short: as §1
row,Binder,SPOT peptide array binding signal intensity
1,QPQRTAPKPPISAPR,4

# Molecular target: AgSla1-D1-D2
# Assay: as above
# In short: as §1
row,Binder,SPOT peptide array binding signal intensity
1,QPQRTAPKPPISAPR,≤ 0

# Molecular target: AgSla1-D3
# Assay: as above
# In short: as §1
row,Binder,SPOT peptide array binding signal intensity
1,QPQRTAPKPPISAPR,≤ 0

# Molecular target: CaAbp1-D1
# Assay: as above
# In short: as §1
row,Binder,SPOT peptide array binding signal intensity
1,QPQRTAPKPPISAPR,≤ 0

# Molecular target: CaAbp1-D2
# Assay: as above
# In short: as §1
row,Binder,SPOT peptide array binding signal intensity
1,QPQRTAPKPPISAPR,5

# Molecular target: CaBbc1
# Assay: as above
# In short: as §1
row,Binder,SPOT peptide array binding signal intensity
1,QPQRTAPKPPISAPR,693

# Molecular target: CaBem1-D1
# Assay: as above
# In short: as §1
row,Binder,SPOT peptide array binding signal intensity
1,QPQRTAPKPPISAPR,73

# Molecular target: CaBzz1-D1
# Assay: as above
# In short: as §1
row,Binder,SPOT peptide array binding signal intensity
1,QPQRTAPKPPISAPR,1260

# Molecular target: CaBzz1-D2
# Assay: as above
# In short: as §1
row,Binder,SPOT peptide array binding signal intensity
1,QPQRTAPKPPISAPR,420

# Molecular target: CaCyk3
# Assay: as above
# In short: as §1
row,Binder,SPOT peptide array binding signal intensity
1,QPQRTAPKPPISAPR,0.5

# Molecular target: CaFus1
# Assay: as above
# In short: as §1
row,Binder,SPOT peptide array binding signal intensity
1,QPQRTAPKPPISAPR,≤ 0

# Molecular target: CaHof1
# Assay: as above
# In short: as §1
row,Binder,SPOT peptide array binding signal intensity
1,QPQRTAPKPPISAPR,0.5

# Molecular target: CaHse1
# Assay: as above
# In short: as §1
row,Binder,SPOT peptide array binding signal intensity
1,QPQRTAPKPPISAPR,≤ 0

# Molecular target: CaLsb1
# Assay: as above
# In short: as §1
row,Binder,SPOT peptide array binding signal intensity
1,QPQRTAPKPPISAPR,0.5

# Molecular target: CaLsb4
# Assay: as above
# In short: as §1
row,Binder,SPOT peptide array binding signal intensity
1,QPQRTAPKPPISAPR,≤ 0

# Molecular target: CaMyo5
# Assay: as above
# In short: as §1
row,Binder,SPOT peptide array binding signal intensity
1,QPQRTAPKPPISAPR,7.5

# Molecular target: CaNbp2
# Assay: as above
# In short: as §1
row,Binder,SPOT peptide array binding signal intensity
1,QPQRTAPKPPISAPR,1340

# Molecular target: CaRvs167
# Assay: as above
# In short: as §1
row,Binder,SPOT peptide array binding signal intensity
1,QPQRTAPKPPISAPR,≤ 0

# Molecular target: CaRvs167-3
# Assay: as above
# In short: as §1
row,Binder,SPOT peptide array binding signal intensity
1,QPQRTAPKPPISAPR,1

# Molecular target: CaSho1
# Assay: as above
# In short: as §1
row,Binder,SPOT peptide array binding signal intensity
1,QPQRTAPKPPISAPR,14

# Molecular target: CaSla1-D1-D2
# Assay: as above
# In short: as §1
row,Binder,SPOT peptide array binding signal intensity
1,QPQRTAPKPPISAPR,291

# Molecular target: CaSla1-D3
# Assay: as above
# In short: as §1
row,Binder,SPOT peptide array binding signal intensity
1,QPQRTAPKPPISAPR,0.5

# Molecular target: ScAbp1
# Assay: as above
# In short: as §1
row,Binder,SPOT peptide array binding signal intensity
1,QPQRTAPKPPISAPR,8

# Molecular target: ScBbc1
# Assay: as above
# In short: as §1
row,Binder,SPOT peptide array binding signal intensity
1,QPQRTAPKPPISAPR,268

# Molecular target: ScBem1-D1
# Assay: as above
# In short: as §1
row,Binder,SPOT peptide array binding signal intensity
1,QPQRTAPKPPISAPR,≤ 0

# Molecular target: ScBzz1-D1
# Assay: as above
# In short: as §1
row,Binder,SPOT peptide array binding signal intensity
1,QPQRTAPKPPISAPR,4

# Molecular target: ScBzz1-D2
# Assay: as above
# In short: as §1
row,Binder,SPOT peptide array binding signal intensity
1,QPQRTAPKPPISAPR,15.5

# Molecular target: ScCyk3
# Assay: as above
# In short: as §1
row,Binder,SPOT peptide array binding signal intensity
1,QPQRTAPKPPISAPR,≤ 0

# Molecular target: ScFus1
# Assay: as above
# In short: as §1
row,Binder,SPOT peptide array binding signal intensity
1,QPQRTAPKPPISAPR,≤ 0

# Molecular target: ScHof1
# Assay: as above
# In short: as §1
row,Binder,SPOT peptide array binding signal intensity
1,QPQRTAPKPPISAPR,≤ 0

# Molecular target: ScHse1
# Assay: as above
# In short: as §1
row,Binder,SPOT peptide array binding signal intensity
1,QPQRTAPKPPISAPR,≤ 0

# Molecular target: ScLsb1
# Assay: as above
# In short: as §1
row,Binder,SPOT peptide array binding signal intensity
1,QPQRTAPKPPISAPR,≤ 0

# Molecular target: ScLsb2
# Assay: as above
# In short: as §1
row,Binder,SPOT peptide array binding signal intensity
1,QPQRTAPKPPISAPR,≤ 0

# Molecular target: ScLsb3
# Assay: as above
# In short: as §1
row,Binder,SPOT peptide array binding signal intensity
1,QPQRTAPKPPISAPR,58

# Molecular target: ScLsb4
# Assay: as above
# In short: as §1
row,Binder,SPOT peptide array binding signal intensity
1,QPQRTAPKPPISAPR,≤ 0

# Molecular target: ScMyo3
# Assay: as above
# In short: as §1
row,Binder,SPOT peptide array binding signal intensity
1,QPQRTAPKPPISAPR,699

# Molecular target: ScMyo5
# Assay: as above
# In short: as §1
row,Binder,SPOT peptide array binding signal intensity
1,QPQRTAPKPPISAPR,613

# Molecular target: ScNbp2
# Assay: as above
# In short: as §1
row,Binder,SPOT peptide array binding signal intensity
1,QPQRTAPKPPISAPR,2700

# Molecular target: ScPex13
# Assay: as above
# In short: as §1
row,Binder,SPOT peptide array binding signal intensity
1,QPQRTAPKPPISAPR,131

# Molecular target: ScRvs167
# Assay: as above
# In short: as §1
row,Binder,SPOT peptide array binding signal intensity
1,QPQRTAPKPPISAPR,≤ 0

# Molecular target: ScSho1
# Assay: as above
# In short: as §1
row,Binder,SPOT peptide array binding signal intensity
1,QPQRTAPKPPISAPR,6

# Molecular target: ScSla1-D1-D2
# Assay: as above
# In short: as §1
row,Binder,SPOT peptide array binding signal intensity
1,QPQRTAPKPPISAPR,1730

# Molecular target: ScSla1-D3
# Assay: as above
# In short: as §1
row,Binder,SPOT peptide array binding signal intensity
1,QPQRTAPKPPISAPR,25.5

# Molecular target: SpAbp1-D1
# Assay: as above
# In short: as §1
row,Binder,SPOT peptide array binding signal intensity
1,QPQRTAPKPPISAPR,2.5

# Molecular target: SpBbc1
# Assay: as above
# In short: as §1
row,Binder,SPOT peptide array binding signal intensity
1,QPQRTAPKPPISAPR,10

# Molecular target: SpBzz1-D1
# Assay: as above
# In short: as §1
row,Binder,SPOT peptide array binding signal intensity
1,QPQRTAPKPPISAPR,260

# Molecular target: SpBzz1-D2
# Assay: as above
# In short: as §1
row,Binder,SPOT peptide array binding signal intensity
1,QPQRTAPKPPISAPR,14.5

# Molecular target: SpCyk3
# Assay: as above
# In short: as §1
row,Binder,SPOT peptide array binding signal intensity
1,QPQRTAPKPPISAPR,0.5

# Molecular target: SpHof1
# Assay: as above
# In short: as §1
row,Binder,SPOT peptide array binding signal intensity
1,QPQRTAPKPPISAPR,≤ 0

# Molecular target: SpHof1-2
# Assay: as above
# In short: as §1
row,Binder,SPOT peptide array binding signal intensity
1,QPQRTAPKPPISAPR,7.5

# Molecular target: SpHof1-3
# Assay: as above
# In short: as §1
row,Binder,SPOT peptide array binding signal intensity
1,QPQRTAPKPPISAPR,≤ 0

# Molecular target: SpHse1
# Assay: as above
# In short: as §1
row,Binder,SPOT peptide array binding signal intensity
1,QPQRTAPKPPISAPR,≤ 0

# Molecular target: SpLsb1
# Assay: as above
# In short: as §1
row,Binder,SPOT peptide array binding signal intensity
1,QPQRTAPKPPISAPR,≤ 0

# Molecular target: SpLsb4
# Assay: as above
# In short: as §1
row,Binder,SPOT peptide array binding signal intensity
1,QPQRTAPKPPISAPR,27.5

# Molecular target: SpMyo1
# Assay: as above
# In short: as §1
row,Binder,SPOT peptide array binding signal intensity
1,QPQRTAPKPPISAPR,2550

# Molecular target: SpNbp2
# Assay: as above
# In short: as §1
row,Binder,SPOT peptide array binding signal intensity
1,QPQRTAPKPPISAPR,22.5

# Molecular target: SpPex13
# Assay: as above
# In short: as §1
row,Binder,SPOT peptide array binding signal intensity
1,QPQRTAPKPPISAPR,1

# Molecular target: SpRvs167
# Assay: as above
# In short: as §1
row,Binder,SPOT peptide array binding signal intensity
1,QPQRTAPKPPISAPR,2.33

# Molecular target: SpSla1-D1-D2
# Assay: as above
# In short: as §1
row,Binder,SPOT peptide array binding signal intensity
1,QPQRTAPKPPISAPR,≤ 0

# Molecular target: SpSla1-D3
# Assay: as above
# In short: as §1
row,Binder,SPOT peptide array binding signal intensity
1,QPQRTAPKPPISAPR,≤ 0
